CFTR F508del cor – CFTR F508del correction in bronchial cells; activity (quench increase), % at 7.58 µM; CFBE cells, YFP halide quenching; stimulated with forskolin plus potentiator P3; % fluorescence drop versus neutral controls; AID 720511; actives 0.36% (n = 350,000);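 active = mean added fluorescence quench of at least 8% versus neutral control, with both replicates also reaching 8%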;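 also: cells transiently co-express mutant CFTR-F508del with the halide-sensitive YFP; corrector assay measuring rescue of mutant channel to the surface after 24 h compound exposure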
Vif imaging – inhibitors of HIV Vif; HEK293T cells, Vif self-association by quenched fluorescence, imaging, 24 h; inhibition, % at 7.49 µM; AID 602346; actives 0.35% (n = 340,000); in the data active = inhibition above about 50%, passing the limit was not always enough
FGF22 binding-1 – shifts melting point of recombinant human FGF22 | Q9HCT0 | recombinant FGF22 thermal shift, SYPRO orange fluorescence; percent of sucrose octasulfate shift, DMSO zero | activity (Tm shift, normalised), % at 9.99 µM | actives 1.5% (n = 340,000) | AID 651658;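 active = mean Tm shift, scaled 0 neutral to 100 positive control, at about 1.3% or above, every replicate too, limit read from the data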
Target sequence (Q9HCT0 whole entry, looked up): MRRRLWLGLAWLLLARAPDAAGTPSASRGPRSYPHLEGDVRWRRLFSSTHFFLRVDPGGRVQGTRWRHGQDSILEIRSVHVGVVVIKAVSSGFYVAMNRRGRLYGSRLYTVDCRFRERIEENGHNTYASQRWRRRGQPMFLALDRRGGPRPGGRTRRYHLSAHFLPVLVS
FGF22 binding-2 – binds human FGF22 shifting its melting temperature; shares compounds with FGF22 binding-1; AID 720646; thermal shift activity, °C (ΔTm) at 38 µM; recombinant FGF22 thermal shift, SYPRO orange fluorescence; actives 2% (n = 1,000);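 active = fitted rise in melting shift crosses a set limit at or below the top valid dose tested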
SYPRO no-protein – counter-screen for FGF22 binders: compound-only thermal shift, no protein | compound-only SYPRO orange thermal shift counter-screen | AID 743019 | AC50, µM (top dose mostly 38 µM) | shares compounds with FGF22 binding-1 | actives 2% (n = 1,000);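 active = rising signal whose fitted curve reaches the 0.54 level within the top valid dose, showing a melting point, actives reach about 13 µM in these data; inactive = the rest, including activity in the opposite direction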; also: value is where the raw curve crosses a fixed level and not half-maximal
Large screens that a line does not name were inactive (follow-up assays come after a bar, where shown); ! = not confirmed by another sample. In the library only some 1.7% were active in any assay of this set; here they are far more common.

Cc1cc(C(=O)Nc2cccc3ccccc23)n(-c2ccccc2)n1	FGF22 binding-1 3.2 | FGF22 binding-2 inactive | SYPRO no-protein inactive
Cc1ccccc1-c1ccccc1[C@H]1[C@@H](CO)N(C(=O)c2ccccc2)[C@H]1C#N	FGF22 binding-1 1.7 (no result: Vif imaging) | FGF22 binding-2 inactive | SYPRO no-protein inactive
COCC(=O)N1C[C@H]2[C@@H](c3ccccc31)[C@H](CO)N2C(=O)Nc1ccccc1F	FGF22 binding-1 1.5 (no result: Vif imaging) | FGF22 binding-2 inactive | SYPRO no-protein inactive
COc1cccc(NC(=O)N2C[C@H](O)COC[C@@H]3O[C@@H](CC(=O)NC4CCC4)CC[C@H]32)c1	FGF22 binding-1 1.4 (no result: Vif imaging) | FGF22 binding-2 inactive | SYPRO no-protein inactive
Nc1ccccc1N=Nc1ccccc1N	FGF22 binding-1 2.5 | FGF22 binding-2 inactive | SYPRO no-protein inactive
N#C[C@@H]1[C@H](c2ccc(C3=CCCCC3)cc2)[C@H](CO)N1S(=O)(=O)c1cccc(F)c1	none (no result: Vif imaging)
C[C@H](CO)N1C[C@H](C)[C@H](CN(C)Cc2cncnc2)Oc2ncc(/C=C/c3ccccc3)cc2C1=O	none (no result: Vif imaging)
NC(=S)NN=C1CCCCCCCCC1	none
CC(C)(C)N(Cc1ccccc1)C(=O)COC(=O)C1CCN(c2ccc(C(F)(F)F)cn2)CC1	none
C[C@H](CO)N1C[C@H](C)[C@H](CN(C)CC2CC2)Oc2ccc(NC(=O)CCCCCC(=O)Nc3ccccc3N)cc2C1=O	none (no result: Vif imaging)
Cc1ccc2cc(CCNC(=O)c3cc4ccccc4o3)c(=O)[nH]c2c1C	none
CCN1C(=O)CC(SC2CC(=O)N(CC)C2=O)C1=O (stereo not drawn)	none
CC12C=CC3(O1)C(C(=O)N(c1ccccc1)C3C(=O)NC1CCCC1)C2C(N)=O (stereo not drawn)	none (no result: CFTR F508del cor, FGF22 binding-1)
O=C(C1CCCC1)N1CC2(C1)[C@H](c1ccccc1)[C@@H](CO)N2CC1CC1	FGF22 binding-1 1.6 (no result: Vif imaging) | FGF22 binding-2 inactive | SYPRO no-protein inactive
CC1(C)CC(=O)N(Cc2ccccc2)C(=O)C1	none
COc1ccc(NC(=O)N(C)C[C@@H]2OCCCC[C@@H](C)Oc3ccc(NC(=O)Nc4ccc(F)cc4)cc3C(=O)N([C@H](C)CO)C[C@@H]2C)cc1	none (no result: Vif imaging)
O=C(CC1CC1)N1CC2(C1)[C@H](c1ccccc1)[C@H](CO)N2S(=O)(=O)Cc1ccccc1	none (no result: Vif imaging)
C[C@H]1CN([C@@H](C)CO)C(=O)c2cc(NC(=O)CCN3CCOCC3)ccc2O[C@@H]1CN(C)S(=O)(=O)c1ccc(Cl)cc1	none (no result: Vif imaging)
C[C@@H]1CN([C@@H](C)CO)S(=O)(=O)c2ccc(-c3cccc(C#N)c3)cc2O[C@@H]1CN(C)C(=O)Nc1cc(F)ccc1F	FGF22 binding-1 1.3 (no result: Vif imaging) | SYPRO no-protein inactive
C[C@@H]1CN([C@@H](C)CO)C(=O)c2cc(NS(=O)(=O)c3ccccc3)ccc2O[C@@H](C)CCCCO[C@H]1CN(C)S(=O)(=O)c1cn(C)cn1	none (no result: Vif imaging)
CC(=O)c1ccc(S(=O)(=O)N2CCN(CC(=O)Nc3ccc(Cl)c([N+](=O)[O-])c3)CC2)cc1	FGF22 binding-1 2.6 | FGF22 binding-2 inactive | SYPRO no-protein inactive
O=C(C[C@H]1CC[C@H](NC(=O)Cc2cccnc2)[C@H](CO)O1)Nc1ccc(-c2ccccc2)cc1	none (no result: Vif imaging)
CCOCCCNC(=S)NCCCNc1nc2ccc(C)cc2cc1C#N	none (no result: Vif imaging)
Cc1cc(C)nc(SCC(=O)Nc2ncc(Cc3cccc(Cl)c3Cl)s2)n1	none (no result: CFTR F508del cor, FGF22 binding-1)
CCOc1cc(C=NNC(=O)c2cccc(S(=O)(=O)N3CCCC3)c2)ccc1O	FGF22 binding-1 2.4 | FGF22 binding-2 inactive | SYPRO no-protein inactive
C[C@H](CO)N1C[C@H](C)[C@H](CN(C)Cc2cccnc2)Oc2ncc(-c3cccc(F)c3)cc2C1=O	none (no result: Vif imaging, FGF22 binding-1)
O=C(C1CCCC1)N1CC2(C1)[C@H](c1ccccc1)[C@H](CO)N2CC1CCCC1	none (no result: Vif imaging, FGF22 binding-1)
C=CCOc1ccc2c(c1)C(=NO)c1cc(OCC=C)ccc1-2	FGF22 binding-1 14 | FGF22 binding-2 inactive | SYPRO no-protein inactive
O=[N+]([O-])c1cccc(/C=N\N=C2c3ccccc3-c3ccccc32)c1O	none
Cn1c(NC(=O)c2ccc(C(C)(C)C)cc2)cc(=O)n(C)c1=O	none (no result: Vif imaging)
O=C(C[C@H]1CC[C@H]2[C@@H](COC[C@H](O)CN2Cc2nccs2)O1)NCc1ccccc1F	FGF22 binding-1 1.6 (no result: Vif imaging) | FGF22 binding-2 inactive | SYPRO no-protein inactive
Cc1ccc(Cl)cc1N1CCN(C(=O)Cc2c(C(=O)O)[nH]c3ccccc23)CC1	none (no result: Vif imaging)
COCC#Cc1ccc2c(c1)O[C@H](CN(C)C(=O)Nc1ccccc1F)[C@H](C)CN([C@@H](C)CO)S2(=O)=O	none (no result: Vif imaging)
O=C(CSc1ncn[nH]1)Nc1nc(-c2ccccc2)cs1	none (no result: CFTR F508del cor, FGF22 binding-1)
COCC(=O)Nc1ccc2c(c1)C(=O)N(C)[C@H]1CC[C@@H](CC(=O)NCC3CCCCC3)O[C@@H]1CO2	none (no result: Vif imaging)
COc1ccc(C(=O)N2C[C@H]3[C@@H](c4ccccc42)[C@@H](CO)N3C(=O)c2ccc(F)cc2)cc1	FGF22 binding-1 1.8 (no result: Vif imaging) | FGF22 binding-2 inactive | SYPRO no-protein inactive
CCOc1[nH]n(-c2ccc(Cl)cc2)c(=O)c1C=NCC(=O)OC	none
O=C(C[C@@H]1CC[C@H]2[C@@H](COC[C@@H](O)CN2CC2CCOCC2)O1)NCC1CCCCC1	FGF22 binding-1 7.9 (no result: Vif imaging) | FGF22 binding-2 inactive | SYPRO no-protein inactive
CCNC(=O)C[C@H]1CC[C@H]2[C@H](COc3ccc(NC(=O)C4CCCCC4)cc3C(=O)N2C)O1	none (no result: Vif imaging)
C[C@@H]1CN([C@H](C)CO)C(=O)Cc2cc(NS(C)(=O)=O)ccc2O[C@@H]1CN(C)Cc1ccc(C(=O)O)cc1	FGF22 binding-1 39 (no result: Vif imaging) | FGF22 binding-2 inactive | SYPRO no-protein inactive
CCCN1[C@@H]2Cn3c(ccc(-c4ccccc4F)c3=O)[C@H]1[C@@H](C(=O)NCC)[C@@H]2CO	none (no result: Vif imaging)
CCc1ccc(C(=O)NCc2cnn(C)c2)s1	FGF22 binding-1 3.2 | FGF22 binding-2 inactive | SYPRO no-protein inactive
O=C(CN1CCCC1)Nc1ccc(OC(F)(F)F)cc1	FGF22 binding-1 26 | FGF22 binding-2 inactive | SYPRO no-protein inactive
C[C@H](CO)N1C[C@H](C)[C@@H](CN(C)S(=O)(=O)c2ccccc2)Oc2ccc(NS(=O)(=O)c3cn(C)cn3)cc2C1=O	FGF22 binding-1 2.3! | FGF22 binding-2 inactive | SYPRO no-protein inactive
CN(Cc1ccccc1F)C(=O)c1ccc(NC(=O)CC2SC(N3CCCCC3)=NC2=O)cc1 (stereo not drawn)	none
